Some test systems named below: HCT-15 colon; HT29 colon; SNB-75 CNS; SNB-19 CNS; U251 CNS; PC-3 prostate; SK-MEL-5 melanoma; UACC-62 melanoma; SK-MEL-28 melanoma; LOX IMVI melanoma.
Holding throughout (assay): NCI-60 one-dose screen, 48 h (100 = growth as untreated, 0 = no growth, -100 = all killed)
Holding throughout (settings): 10 µM unless noted

About 83,000 compounds went through this panel and 20% of them were active in at least one assay; those are over-represented in the sample as a whole.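 Single-dose data. Exposure time 48 hours. Values below 10 considered active.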 Values without a mark were called inactive. Activity calls are given as the source filed them.

On to `COc1ccc(/C=C(\C#N)n2nnc3cc(F)c(F)cc32)c(OC)c1OC`, for which the growth is 43.7% in the test with HCT-15 colon; 64.5% in the test on HT29 colon; 82% with SNB-75 CNS; 82.9% in the test with SNB-19 CNS; 73.9% in the test with U251 CNS; 57.9% in the test on PC-3 prostate. For the same molecule, the growth in the test on SK-MEL-5 melanoma is 60.5%; in the test on UACC-62 melanoma, 58.6%; in the test with SK-MEL-28 melanoma it was 77.3%.
Take `Cc1ccc(S(=O)(=O)N(CC[C@@H]2C[C@H]2c2cc3ccccc3o2)C(=O)NC2CCCCC2)cc1`: the growth in the test on HCT-15 colon was 92.3%; in the test on HT29 colon, 90.8%; in the test with SNB-75 CNS, 102%; in the test with SNB-19 CNS, 99.8%; in the test on U251 CNS it was 100%; in the test on PC-3 prostate it was 95.6%. The growth in the test with SK-MEL-5 melanoma is 101%; with UACC-62 melanoma it was 78.4%; in the test on LOX IMVI melanoma, 90.5%; in the test with SK-MEL-28 melanoma it was 95.7%.
Regarding `C[C@]12CCC(=O)C[C@H]1CC[C@@H]1[C@@H]2CC[C@@]2(C)[C@H]1CC[C@]2(O)C(=O)CO`, the growth in the test on HCT-15 colon is 104%; in the test with HT29 colon it was 99.4%; with SNB-75 CNS, 94.4%; in the test on SNB-19 CNS it was 108%; in the test with U251 CNS, 121%; in the test on PC-3 prostate, 102%. Moreover, the growth in the test with SK-MEL-5 melanoma was 104%; with UACC-62 melanoma it was 102%; in the test with SK-MEL-28 melanoma, 108%.
Regarding `COc1ccc(Oc2nc(Nc3ccc(N4CCCCC4)nc3)ncc2NC(=O)c2cc(OC)cc(OC)c2)cc1`, the growth was 17.8% with HCT-15 colon; 13.8% in the test on HT29 colon; 34.1% in the test with SNB-75 CNS; 41.5% in the test with SNB-19 CNS; 35.1% with U251 CNS; 35.6% in the test with PC-3 prostate. The growth with SK-MEL-5 melanoma is 28.7%; in the test with UACC-62 melanoma, 18.8%; in the test on SK-MEL-28 melanoma, 53.9%.
Consider `CCCn1nc(-c2ccccc2)c2c(-c3ccccc3)onc2c1=O`, for which the growth with HCT-15 colon was 61.8%; with HT29 colon, 43.1%; with SNB-75 CNS, 53%; in the test with SNB-19 CNS, 77.2%; with U251 CNS it was 72.9%; in the test on PC-3 prostate, 73%. Moreover, the results for the growth in the test with SK-MEL-5 melanoma, in the test on UACC-62 melanoma and in the test with SK-MEL-28 melanoma were 79.7%, 53.8% and 95.5%, respectively.
Consider `C=C(CNCCc1ccc(O)cc1)[C@@H]1CC[C@]2(COC3CCCCO3)CC[C@]3(C)[C@H](CC[C@@H]4[C@@]5(C)CCC(NCCO)C(C)(C)[C@@H]5CC[C@]43C)[C@@H]12` (some centres not stated), for which the growth in the test with HCT-15 colon is -93.5% (active); in the test with HT29 colon, -90.3% (active); with SNB-75 CNS it was -17.6% (active); with SNB-19 CNS, -93.9% (active); in the test on U251 CNS, -95% (active); in the test with PC-3 prostate, -92.6% (active). The growth in the test on SK-MEL-5 melanoma is -95.4% (active); in the test on UACC-62 melanoma it was -85.9% (active); in the test on SK-MEL-28 melanoma, -94.4% (active).
Regarding `COc1ccc(-n2sc(=O)n(Cc3ccc(COC(=O)C(C)c4ccc(CC(C)C)cc4)cc3)c2=O)cc1` (configuration not stated), the growth with HCT-15 colon is 36.3%; in the test on HT29 colon, 22%; in the test with SNB-75 CNS, 46.7%; in the test on SNB-19 CNS, 80.5%; in the test on U251 CNS, 75.3%; with PC-3 prostate, 61.7%. The growth with UACC-62 melanoma is 55.2%; with LOX IMVI melanoma, -75.9% (active); in the test on SK-MEL-28 melanoma, 52.8%.
On to `Cc1cc(N2CCCCC2)nc(N(CCNc2ccnc3cc(Cl)ccc23)Cc2ccccn2)n1`, for which the growth was 17.6% in the test on HCT-15 colon; 13.1% with HT29 colon; 80.3% in the test with SNB-75 CNS; 75% in the test with SNB-19 CNS; 41.8% in the test with U251 CNS; 45.1% in the test on PC-3 prostate. Besides, the growth was 48.8% in the test with SK-MEL-5 melanoma, 67.5% with UACC-62 melanoma and 62.7% in the test on SK-MEL-28 melanoma.
On to `COc1ccc(OC)c(C(=O)Nc2cccc(-c3cc(=O)c4ccccc4o3)c2)c1`, for which the growth was 93.4% in the test on HCT-15 colon; 91.3% in the test on HT29 colon; 64.4% in the test on SNB-75 CNS; 70.7% in the test on SNB-19 CNS; 93.8% in the test with U251 CNS; 92.8% with PC-3 prostate. The growth in the test on UACC-62 melanoma is 87.1%; with LOX IMVI melanoma, 97.4%; with SK-MEL-28 melanoma, 104%.
Regarding `C=C1C(=O)O[C@H]2[C@H]1CC/C(COC(=O)/C=C\C(=O)NCc1ccc(Cn3c(=O)sn(-c4ccc(OC)cc4)c3=O)cc1)=C\CC[C@@]1(C)O[C@@H]21`, the growth with HCT-15 colon is -58.1% (active); in the test with HT29 colon it was -22.9% (active); in the test on SNB-75 CNS, -57.8% (active); in the test with SNB-19 CNS, 7.17% (active); in the test with U251 CNS, -60.3% (active); in the test on PC-3 prostate, -58% (active). The growth in the test with UACC-62 melanoma was -99.6% (active); in the test with LOX IMVI melanoma, -88.6% (active); with SK-MEL-28 melanoma, -92% (active).
As to `C=C1c2c(C)nn(-c3ccc(NC(C)=O)cc3)c2N(C)C23CC1C1(C)c4c(C)nn(-c5ccc(NC(C)=O)cc5)c4N(C)C(C)(CC12)C3` (configuration not stated), the growth in the test on HCT-15 colon was 11%; with HT29 colon it was 31.1%; in the test with SNB-75 CNS, 99%; with SNB-19 CNS it was 43.6%; in the test on U251 CNS, 33.3%; in the test with PC-3 prostate, 22.7%. Moreover, the growth with SK-MEL-5 melanoma was 19.1%; with UACC-62 melanoma, 37%; with SK-MEL-28 melanoma, 46.9%.
Regarding `C=C1C(=O)O[C@H]2[C@H]1CC/C(COC(=O)/C=C\C(=O)NCc1ccc(Cn3c(=O)sn(CCCI)c3=O)cc1)=C\CC[C@@]1(C)O[C@@H]21`, the growth is -38% (active) in the test on HCT-15 colon; -30.1% (active) in the test with HT29 colon; -63.9% (active) with SNB-75 CNS; 1.92% (active) with SNB-19 CNS; -72% (active) with U251 CNS; -70.6% (active) in the test with PC-3 prostate. Also, the growth in the test on UACC-62 melanoma was -98.2% (active); in the test with LOX IMVI melanoma, -83.2% (active); with SK-MEL-28 melanoma, -94.7% (active).
Take `Cc1nc(Nc2ccc(NC(=S)Nc3ccccc3)cc2)c2ccccc2n1`: the growth with HCT-15 colon is 101%; in the test with HT29 colon, 107%; in the test with SNB-75 CNS, 104%; in the test with SNB-19 CNS, 105%; in the test with U251 CNS it was 101%; in the test on PC-3 prostate it was 99.2%. In addition, the growth is 95.1% in the test on UACC-62 melanoma, 97.9% in the test on LOX IMVI melanoma and 108% in the test with SK-MEL-28 melanoma.
In the case of `C=C(C)[C@@H]1CC[C@]2(CNCCO)CC[C@]3(C)[C@H](CC[C@@H]4[C@@]5(C)CCC(N)[C@@](C)(CO)[C@@H]5CC[C@]43C)[C@@H]12` (some centres not stated), the growth in the test on HCT-15 colon was 32.4%; in the test with HT29 colon it was -56.8% (active); with SNB-75 CNS, 73.5%; in the test on SNB-19 CNS, 29.8%; in the test with U251 CNS it was -86.1% (active); in the test with PC-3 prostate, 20.1%. Also, the growth in the test with SK-MEL-5 melanoma was -96.1% (active); in the test on UACC-62 melanoma, -75.7% (active); with SK-MEL-28 melanoma, -85.7% (active).

These data come from PubChem BioAssay (NCI).
